Data published in PubChem BioAssay (NCATS).
Records with an inconclusive call do not appear. Activity calls are given as the source filed them. Unless noted, the call rests on the fitted dose curve; in most records, active means well fitted curve in the direction sought with a large enough effect; inconclusive means small, poorly fitted or top-dose-only effect, or another doubt; inactive means no such curve, though single readings can be large; an effect the other way counts as inactive or inconclusive.

Legend:
[1] = biological target: Lysosomal acid glucosylceramidase (Homo sapiens) (UniProt P04062); experiment: Glucocerebrosidase-p2 (AID 348; in the data active means potency below about 10 µM; further: potency means the concentration at half of the fitted maximal effect); conditions: purified GBA, blue fluorogenic substrate, 40 min
Chain of Lysosomal acid glucosylceramidase (Homo sapiens) (P04062 whole entry, looked up): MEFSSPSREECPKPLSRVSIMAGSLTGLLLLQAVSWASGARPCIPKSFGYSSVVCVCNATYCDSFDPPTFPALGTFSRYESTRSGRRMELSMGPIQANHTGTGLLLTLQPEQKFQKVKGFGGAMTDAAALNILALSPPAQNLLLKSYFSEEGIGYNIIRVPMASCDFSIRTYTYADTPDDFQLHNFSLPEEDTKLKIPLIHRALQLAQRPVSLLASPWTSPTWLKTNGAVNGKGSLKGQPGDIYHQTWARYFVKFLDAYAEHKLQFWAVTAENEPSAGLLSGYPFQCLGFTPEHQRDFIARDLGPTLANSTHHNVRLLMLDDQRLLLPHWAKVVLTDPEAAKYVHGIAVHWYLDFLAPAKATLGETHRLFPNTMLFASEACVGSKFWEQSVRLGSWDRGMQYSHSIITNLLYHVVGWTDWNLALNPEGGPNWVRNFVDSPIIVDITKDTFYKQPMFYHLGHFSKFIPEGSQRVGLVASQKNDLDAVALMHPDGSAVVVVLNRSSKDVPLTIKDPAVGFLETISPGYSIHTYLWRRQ
In short: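 Normal human glucocerebrosidase (0.2 nM) with blue fluorogenic substrate (80 uM final) in citrate/phosphate pH 5.9 with 10mM sodium taurocholate, 0.01% tween-20; 40 min RT, NaOH/glycine stop; fluorescence Ex 365/Em 440; AC50 from a titration from 0.6 nM upwards.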

[2] = biological target: Cytochrome P450 1A2 (Homo sapiens) (UniProt P05177); experiment: p450-cyp1a2 (AID 410; calls by dose curve; further: potency means the concentration at half of the fitted maximal effect;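 on activity change, negative = inhibition: -100% = full effect of reference inhibitor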)
Chain of Cytochrome P450 1A2 (Homo sapiens) (P05177 whole entry, looked up): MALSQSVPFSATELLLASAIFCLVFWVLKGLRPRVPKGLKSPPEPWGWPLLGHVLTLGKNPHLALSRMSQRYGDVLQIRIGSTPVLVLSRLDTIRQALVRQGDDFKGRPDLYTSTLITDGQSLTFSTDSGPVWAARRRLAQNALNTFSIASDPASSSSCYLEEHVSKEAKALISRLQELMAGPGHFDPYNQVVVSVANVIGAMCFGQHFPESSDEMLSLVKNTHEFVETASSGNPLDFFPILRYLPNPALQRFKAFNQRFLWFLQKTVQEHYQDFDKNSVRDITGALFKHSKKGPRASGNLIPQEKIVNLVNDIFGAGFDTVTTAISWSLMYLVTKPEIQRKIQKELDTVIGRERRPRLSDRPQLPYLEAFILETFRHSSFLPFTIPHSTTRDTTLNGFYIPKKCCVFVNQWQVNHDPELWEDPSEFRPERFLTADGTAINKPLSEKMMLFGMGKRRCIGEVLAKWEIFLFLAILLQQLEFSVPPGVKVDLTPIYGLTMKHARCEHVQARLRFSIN
In short: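 20nM CYP1A2, 100uM Luciferin-ME (=Km), 100mM KPO4; cpd 10 min RT; +NADPH regen, 60 min RT; stop/detect 20 min; luminescence. Normalized to furafylline 57 uM = full inhibition.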

[3] = Stat Signaling Pathway (AID 446; active means well fitted curve in either direction with a large enough effect, not every such curve was filed as active;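 further: ME-180 cervical cancer cells given 40 pM IL-6 alongside compound; SIE-controlled beta-lactamase reporter measured as 460/530 nm FRET emission ratio; on the % scale 0 is the no-effect control and ±100 the full control effect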)
In short: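 FRET read-out (405 nm excitation, 460/530 nm emission) of a beta-lactamase reporter under a STAT-inducible element in ME-180 cervical carcinoma cells. Cells with compound receive 40 pM IL-6 for 5 h. Values are normalised to AC90 stimulation and AC90 JAK-inhibitor controls.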

[4] = biological target: Glucocorticoid receptor (Homo sapiens) (UniProt P04150); experiment: GR-EFC Redistribution (AID 451; calls by dose curve; further: potency means the concentration at half of the fitted maximal effect); conditions: CHO-K1 GR-EFC translocation, beta-gal luminescence, 2 h
Chain of Glucocorticoid receptor (Homo sapiens) (P04150 whole entry, looked up, the tested form may be a part): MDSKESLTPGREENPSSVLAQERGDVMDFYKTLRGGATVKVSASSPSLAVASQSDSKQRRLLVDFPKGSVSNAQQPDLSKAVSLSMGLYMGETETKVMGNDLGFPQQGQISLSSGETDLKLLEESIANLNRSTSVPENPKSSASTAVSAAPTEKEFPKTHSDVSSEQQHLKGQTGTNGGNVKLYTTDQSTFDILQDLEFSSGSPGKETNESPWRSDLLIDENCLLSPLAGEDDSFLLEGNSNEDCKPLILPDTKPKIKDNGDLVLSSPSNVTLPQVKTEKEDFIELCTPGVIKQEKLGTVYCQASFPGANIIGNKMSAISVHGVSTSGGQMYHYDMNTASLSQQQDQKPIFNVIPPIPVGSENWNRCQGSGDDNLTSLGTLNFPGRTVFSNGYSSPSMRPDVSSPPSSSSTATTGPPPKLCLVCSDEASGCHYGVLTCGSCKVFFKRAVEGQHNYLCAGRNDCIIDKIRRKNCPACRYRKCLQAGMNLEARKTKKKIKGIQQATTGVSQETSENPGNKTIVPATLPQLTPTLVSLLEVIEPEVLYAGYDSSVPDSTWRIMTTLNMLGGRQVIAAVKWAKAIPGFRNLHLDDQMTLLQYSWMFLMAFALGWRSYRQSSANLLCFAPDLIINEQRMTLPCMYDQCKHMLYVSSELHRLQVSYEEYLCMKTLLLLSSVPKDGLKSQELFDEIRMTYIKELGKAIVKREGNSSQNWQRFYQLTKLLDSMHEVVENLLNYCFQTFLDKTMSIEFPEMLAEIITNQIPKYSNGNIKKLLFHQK
In short: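 CHO-K1 cells stably expressing nuclear-localized β-gal enzyme acceptor and GR fused C-terminally to the enzyme donor fragment; ligand-driven nuclear translocation restores β-gal by complementation. Compounds titrated up to 46 uM final, 2 h at 37 °C; luminescence read.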

[5] = biological target: Mitogen-activated protein kinase 10 (Mus musculus) (UniProt Q61831); experiment: JNK3 AlphaScreen Assay (AID 530; active means well fitted curve in either direction with a large enough effect, not every such curve was filed as active;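 further: kinase came from lysate of stimulated human HepG2 cells; signal reports phosphorylation of biotinylated GST-cJun 1-79 at Ser73 with 10 µM ATP; on the % scale 0 is the no-effect control and ±100 the full control effect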)
In short: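 Biotinylated GST-cJun(1-79) served as substrate for JNK3 in HepG2 lysates stimulated with IL-1beta and TNF-alpha. ATP was 10 uM final, pH 7.6. Ser73 phosphorylation was quantified by AlphaScreen (680 nm excitation).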

[6] = biological target: Ubiquitin carboxyl-terminal hydrolase 1 (Homo sapiens) (UniProt O94782); experiment: Inhibitors of USP1/UAF1: Pilot qHTS (AID 504865);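 further: rhodamine fluorescence freed from ubiquitin-rhodamine substrate followed over time; top concentration of the series differs between compounds; on the % scale 0 is the no-effect control and ±100 the full control effect; nearly all actives have a fitted effect of over 35% in size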
Chain of Ubiquitin carboxyl-terminal hydrolase 1 (Homo sapiens) (O94782 whole entry, looked up): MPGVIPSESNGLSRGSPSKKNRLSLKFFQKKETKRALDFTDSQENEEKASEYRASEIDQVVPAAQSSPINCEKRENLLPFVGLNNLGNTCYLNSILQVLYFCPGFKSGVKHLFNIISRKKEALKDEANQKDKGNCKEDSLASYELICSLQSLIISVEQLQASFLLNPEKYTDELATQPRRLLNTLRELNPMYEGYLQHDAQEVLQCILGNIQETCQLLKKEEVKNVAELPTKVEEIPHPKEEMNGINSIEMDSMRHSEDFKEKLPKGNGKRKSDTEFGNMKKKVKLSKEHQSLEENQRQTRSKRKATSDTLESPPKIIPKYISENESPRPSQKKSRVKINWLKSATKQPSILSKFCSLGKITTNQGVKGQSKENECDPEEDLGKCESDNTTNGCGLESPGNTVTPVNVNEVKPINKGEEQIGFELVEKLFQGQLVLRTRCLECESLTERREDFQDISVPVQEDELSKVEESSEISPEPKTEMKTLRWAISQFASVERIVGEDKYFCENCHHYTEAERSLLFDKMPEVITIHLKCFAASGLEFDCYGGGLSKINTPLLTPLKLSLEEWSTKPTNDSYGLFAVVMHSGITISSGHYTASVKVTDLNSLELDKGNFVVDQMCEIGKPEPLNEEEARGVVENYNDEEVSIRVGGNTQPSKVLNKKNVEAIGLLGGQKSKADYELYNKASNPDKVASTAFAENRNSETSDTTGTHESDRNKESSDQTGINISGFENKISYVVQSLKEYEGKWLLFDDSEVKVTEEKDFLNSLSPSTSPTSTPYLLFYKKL
In short: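 USP1/UAF1 complex at 1 nM preincubated 15 min at room temperature with compound, then Ub-Rho substrate added at 150 nM final. Fluorescence (480/540 nm) read kinetically in 50 mM HEPES pH 7.8, 0.5 mM EDTA, 1 mM TCEP, 0.1 mg/ml BSA, 0.01% Tween-20.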

[7] = NFAT Signaling Pathway (AID 444; active means well fitted curve in either direction with a large enough effect, not every such curve was filed as active;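 further: carbachol stimulus at about its EC50 of 1 µM final; on the % scale 0 is the no-effect control and ±100 the full control effect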); conditions: Jurkat NFAT-bla M1, carbachol, beta-lactamase ratio, 5 h; at 7.69 µM (top of the series) unless noted
In short: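 Jurkat cells carrying an NFAT-driven β-lactamase reporter and co-transfected muscarinic M1 receptor were treated with compound plus carbachol (1 uM final, an EC50 level) for 5 h at 37 °C. CCF4 loading followed for 1 h at RT; 460/530 nm ratio gave %activity.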

[8] = biological target: Glucocorticoid receptor (Homo sapiens) (UniProt P04150); experiment: GR-GFP Redistribution (AID 450;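 active means compounds whose dose series gives a full or clear partial fitted curve of increased nuclear translocation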; further: potency means the concentration at half of the fitted maximal effect); conditions: U2OS GR-GFP nuclear translocation, laser cytometry, 2 h
[9] = Viability counterscreen for antagonist of constitutive androstane receptor (CAR) against the NCATS DSHEA and TCM libraries (AID 1794837);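 further: compound exposure lasted 24 h before viability reading; 0% is about no effect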
In short: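 HepG2-CYP2B6-hCAR cells, 2,500/well, were exposed 24 hr at 37C to substances together with 48 uM CITCO (final). Viability was read as CellTiter-Fluor fluorescence (Ex/Em 405/540 nm) after 1 hr.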

[10] = Viability counterscreen for agonist of constitutive androstane receptor (CAR) against the NCATS DSHEA and TCM libraries (AID 1794838);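 further: HepG2 cells with CYP2B6 reporter and hCAR plus 0.75 µM PK11195 antagonist; 0% is about no effect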
In short: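 HepG2-CYP2B6-hCAR cells (2,500/well) treated 24 h at 37C with compounds plus 0.75 uM PK11195; viability read by CellTiter-Fluor fluorescence, Ex/Em 405/540 nm.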

[11] = biological target: Nuclear receptor subfamily 1 group I member 3 (Homo sapiens) (UniProt Q14994); experiment: Primary qHTS for agonist of constitutive androstane receptor (CAR) against the NCATS DSHEA and TCM libraries (AID 1794839);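 further: HepG2 cells expressing human CAR with a CYP2B6 reporter plus PK11195 antagonist; 0% is about no effect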
Chain of Nuclear receptor subfamily 1 group I member 3 (Homo sapiens) (Q14994 whole entry, looked up): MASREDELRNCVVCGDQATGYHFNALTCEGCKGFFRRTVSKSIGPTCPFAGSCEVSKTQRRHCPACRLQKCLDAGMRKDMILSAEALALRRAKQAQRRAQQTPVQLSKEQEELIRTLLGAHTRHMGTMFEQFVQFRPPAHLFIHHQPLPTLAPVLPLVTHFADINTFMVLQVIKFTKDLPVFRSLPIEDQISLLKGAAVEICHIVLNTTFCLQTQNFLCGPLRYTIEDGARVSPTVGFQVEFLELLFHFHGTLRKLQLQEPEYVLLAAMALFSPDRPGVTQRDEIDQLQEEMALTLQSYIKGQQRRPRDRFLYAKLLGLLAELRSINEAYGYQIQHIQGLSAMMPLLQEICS
In short: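 HepG2-CYP2B6-hCAR cells, 2,500/well, attached 5 h, then dosed with 0.75 µM PK11195 (final) for 24 h at 37 °C. Luciferase luminescence read (ONE-Glo); CellTiter-Fluor viability (Ex/Em 405/540 nm) in same wells; CITCO positive control.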

[12] = HepG2 viability counterscreen (readout 2: ATP content) against the NCATS DSHEA and TCM libraries (AID 1794840); further: 0% is about no effect
In short: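 HepG2 cells, 1,000/well, attached ~4 h, then exposed ~24 h at 37C to substances. Protease activity read by fluorescence of 25 uM GF-AFC (Ex/Em 380/510 nm) after 30 min; ATP then by CellTiter-Glo luminescence.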

[13] = biological target: Cytochrome P450 3A4 (Homo sapiens) (UniProt P08684); experiment: qHTS for inhibitors of CYP3A4 against the NCATS DSHEA and TCM libraries (AID 1919971);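 further: on the % scale 0 is the no-effect control and ±100 the full control effect; inhibition lowers luminescence from luciferin made by CYP3A4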
Chain of Cytochrome P450 3A4 (Homo sapiens) (P08684 whole entry, looked up): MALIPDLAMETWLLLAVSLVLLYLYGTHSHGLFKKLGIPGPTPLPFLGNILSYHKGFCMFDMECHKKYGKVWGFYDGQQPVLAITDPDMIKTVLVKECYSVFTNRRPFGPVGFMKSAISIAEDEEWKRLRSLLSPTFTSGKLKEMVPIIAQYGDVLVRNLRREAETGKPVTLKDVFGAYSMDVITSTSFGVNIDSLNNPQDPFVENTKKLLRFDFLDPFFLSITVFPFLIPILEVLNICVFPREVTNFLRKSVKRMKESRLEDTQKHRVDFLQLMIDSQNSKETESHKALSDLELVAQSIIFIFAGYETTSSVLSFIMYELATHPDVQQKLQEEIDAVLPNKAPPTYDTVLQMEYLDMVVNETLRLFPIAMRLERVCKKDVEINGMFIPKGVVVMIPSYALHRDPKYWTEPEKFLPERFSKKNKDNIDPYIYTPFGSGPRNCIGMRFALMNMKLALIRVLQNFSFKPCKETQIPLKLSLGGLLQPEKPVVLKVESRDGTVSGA
In short: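 Substances were tested against enzyme with a pro-luciferin substrate; minus-enzyme wells served as background. After NADPH-initiated oxidation (30-45 min, RT), light was generated with P450-Glo reagent.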

[14] = biological target: Cytochrome P450 2D6 (Homo sapiens) (UniProt P10635); experiment: qHTS for inhibitors of CYP2D6 against the NCATS DSHEA and TCM libraries (AID 1919972); further: on the % scale 0 is the no-effect control and ±100 the full control effect
Chain of Cytochrome P450 2D6 (Homo sapiens) (P10635 whole entry, looked up): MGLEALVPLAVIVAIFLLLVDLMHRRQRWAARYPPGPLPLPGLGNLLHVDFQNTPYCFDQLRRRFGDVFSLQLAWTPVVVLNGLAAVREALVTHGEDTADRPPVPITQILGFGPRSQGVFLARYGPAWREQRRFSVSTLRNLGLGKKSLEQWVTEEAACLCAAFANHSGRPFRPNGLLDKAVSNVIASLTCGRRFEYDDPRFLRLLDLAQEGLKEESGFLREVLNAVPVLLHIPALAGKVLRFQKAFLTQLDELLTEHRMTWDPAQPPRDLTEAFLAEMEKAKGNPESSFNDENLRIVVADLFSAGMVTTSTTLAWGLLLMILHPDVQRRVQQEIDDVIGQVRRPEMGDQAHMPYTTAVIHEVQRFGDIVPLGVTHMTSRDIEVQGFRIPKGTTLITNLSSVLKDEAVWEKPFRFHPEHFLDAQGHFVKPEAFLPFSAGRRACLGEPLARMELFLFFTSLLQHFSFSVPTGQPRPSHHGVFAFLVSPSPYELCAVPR
In short: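 qHTS, concentration–response format with most substances from 19.5 nM. CYP2D6 + pro-luciferin substrate, 15 min with compound, then 1x NADPH regen, 30–45 min RT dark. Glo detection 30 min, luminescence. Quinidine control.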

[15] = KB-3-1 P-gp reporter qHTS against the NCATS DSHEA and TCM libraries (AID 1919975); further: 0% is about no effect
In short: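 Parental KB-3-1 cells, 500 cells/well, in DMEM with 10% FBS, exposed 72 h at 37 C to compounds in concentration-response. Viability read by CellTiter-Glo luminescence after 30 min at room temperature.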

[16] = qHTS Counterscreen for compound interference against the NCATS DSHEA and TCM libraries (AID 1919978); conditions: firefly luciferase detection reagent interference, luminescence;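 further: compounds preincubated with 1 µM D-luciferin or buffer before detection reagent; % of control where 0% means no effect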
In short: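 Firefly luciferase detection reagent was added after compounds (19.5 nM–39.8 uM final) had been incubated 15 min at room temperature with 1 uM D-luciferin or with 100 mM phosphate buffer alone. Luminescence was read after 30 min at room temperature.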

[17] = Dual reporter qHTS for agonist of Pregnane X Receptor (hPXR) against the NCATS DSHEA and TCM libraries: Fluorescence readout (AID 1920058); further: 0% is about no effect
In short: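 Fluorescence read-out for cell viability: CellTiter-Fluor, 1 h at 37 °C, Ex/Em 405/540 nm. This followed ~24 h treatment of hPXR-Luc HepG2 cells with substances in agonist mode.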

[18] = biological target: Nuclear receptor subfamily 1 group I member 2 (Homo sapiens) (UniProt O75469); experiment: Dual reporter qHTS for agonist of Pregnane X Receptor (hPXR) against the NCATS DSHEA and TCM libraries: Luminescence readout (AID 1920059); further: 0% is about no effect
Chain of Nuclear receptor subfamily 1 group I member 2 (Homo sapiens) (O75469 whole entry, looked up): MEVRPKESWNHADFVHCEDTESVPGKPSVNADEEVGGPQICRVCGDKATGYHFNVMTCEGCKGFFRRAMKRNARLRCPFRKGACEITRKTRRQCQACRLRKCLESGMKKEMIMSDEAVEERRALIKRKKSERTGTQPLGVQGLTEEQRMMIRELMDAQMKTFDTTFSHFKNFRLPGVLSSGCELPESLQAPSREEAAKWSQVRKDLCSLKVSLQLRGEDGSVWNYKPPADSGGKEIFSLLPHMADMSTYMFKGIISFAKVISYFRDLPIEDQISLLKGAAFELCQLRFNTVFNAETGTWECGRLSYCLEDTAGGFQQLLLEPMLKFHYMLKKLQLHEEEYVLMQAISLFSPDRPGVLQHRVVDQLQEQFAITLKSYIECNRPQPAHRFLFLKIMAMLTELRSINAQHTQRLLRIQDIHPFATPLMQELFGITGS
In short: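 hPXR-LucHepG2 cells in phenol red-free DMEM with 5% charcoal-stripped FBS, 2000 cells/well, attached 5 h, then exposed 24 h at 37C to compounds; rifampicin as positive agonist control (2.8 nM–92 uM). Luciferase luminescence read.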

[19] = biological target: Nuclear receptor subfamily 1 group I member 2 (Homo sapiens) (UniProt O75469); experiment: Dual reporter qHTS for antagonist of Pregnane X Receptor (hPXR) against the NCATS DSHEA and TCM libraries: Luminescence Readout (AID 1920060);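 further: HepG2 cells carrying hPXR luciferase reporter stimulated with rifampicin at 2 µM; 0% is about no effect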
In short: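 In antagonist mode, 2 uM rifampicin was added to hPXR-Luc HepG2 cells alongside test substances, incubated 24 h at 37 C; luminescence gave reporter activity, and CellTiter-Fluor fluorescence (405/540 nm) gave viability.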

[20] = biological target: Cytochrome P450 1A2 (Homo sapiens) (UniProt P05177); experiment: qHTS for inhibitors of CYPIA2 against the NCATS DSHEA and TCM libraries (AID 1919976); further: on the % scale 0 is the no-effect control and ±100 the full control effect
In short: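 Luminescence read-out: pro-luciferin converted to D-luciferin by CYP1A2, detected with P450-Glo reagent after 30 min RT. Enzyme plus substrate got compounds for 15 min RT; NADPH regeneration solution (final 1x) started a 30-45 min reaction, light-protected.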

COCCn1c(=O)c(-c2ccc(F)cc2)nc2cnc(Oc3ccccc3)nc21
active: Potency [2] 0.794 µM
inactive: Potency [1] > 11.4 µM | outcome [3] | Potency [4] > 46 µM | Potency [5] | Potency [6]

Cc1ncc(COP(=O)(O)O)c(C)c1O
inactive: Potency [1] > 11.4 µM | activity change, negative = inhibition [2] -20.3% [at 11.4 µM] | activity change, negative = inhibition [7] -4.14% | outcome [3] | Potency [8] > 46 µM | Potency [4] > 9.22 µM | activity change, negative = inhibition [5] 4.19% [at 11.4 µM] | outcome [9] | outcome [10] | Potency [11] | outcome [12] | Potency [13] | Potency [14] | outcome [15] | max response [16] -1.84% | outcome [17] | Potency [18] | outcome [19]

C=C1C[C@@]23CC[C@H]4[C@@](C)(CCC[C@@]4(C)C(=O)O[C@@H]4O[C@H](CO)[C@@H](O)[C@H](O)[C@H]4O)[C@@H]2CC[C@]1(O[C@@H]1O[C@H](CO)[C@@H](O)[C@H](O[C@@H]2O[C@H](CO)[C@@H](O)[C@H](O)[C@H]2O)[C@H]1O[C@@H]1O[C@@H](C)[C@H](O)[C@@H](O)[C@H]1O)C3
inactive: outcome [9] | outcome [10] | Potency [11] | outcome [12] | Potency [13] | Potency [14] | outcome [15] | Potency [20] | max response [16] 2.19% | outcome [17] | Potency [18] | outcome [19]

O=C(O)[C@H]1O[C@@H](Oc2c(-c3ccc(O)c(O)c3)oc3cc(O)cc(O)c3c2=O)[C@H](O)[C@@H](O)[C@@H]1O
inactive: outcome [9] | outcome [10] | Potency [11] | outcome [12] | Potency [14] | outcome [15] | max response [16] 3.23% | outcome [17] | Potency [18] | outcome [19]

CC(C)(O)[C@@H]1CC[C@](C)([C@@H]2[C@H](O)C[C@]3(C)C4C[C@@H](O[C@H]5O[C@@H](CO)[C@H](O)[C@@H](O)[C@@H]5O)C5C(C)(C)[C@H](O[C@H]6OC[C@H](O)[C@@H](O)[C@@H]6O)CC[C@]56CC46CC[C@@]23C)O1 (stereo not given in full)
inactive: outcome [9] | outcome [10] | Potency [11] | outcome [12] | Potency [13] | Potency [14] | outcome [15] | Potency [20] | max response [16] 1.31% | outcome [17] | Potency [18] | outcome [19]

CC(C)=CCCC(C)=CCCC(C)=CCCC=C(C)CCC=C(C)CCC=C(C)C
inactive: outcome [9] | outcome [10] | Potency [11] | outcome [12] | Potency [13] | Potency [14] | outcome [15] | Potency [20] | max response [16] -1.5% | outcome [17] | Potency [18] | outcome [19]
